Several values for one entry are separate records, joined by “and”; a condition that tells them apart may be missing. Equal entries are not always repeated. The panel holds about 83,000 compounds, 20% with a hit somewhere; the sample as a whole holds those more often.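 The test compound was applied at a single concentration to cells in 96-well plates for 48 hours, and percent growth was recorded.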 Unmarked numbers belong to inactive results. Activity calls are given as the source filed them. How the source made its calls: active means growth percent below 10; inactive means the rest.

The subject of the assay is MDA-MB-468 breast. The assay can be described thus: NCI-60 one-dose screen, 48 h (100 = growth as untreated, 0 = no growth, -100 = all killed). Particulars: 10 µM unless noted.
Consider `COC(=O)C1(C)COP(=O)(Nc2ccc(OC)cc2)OC1` (stereo not given), for which the growth was 106%.

With `Cc1ccc(-c2nc(C(Cl)Cl)nc3cc(-c4ccccc4)nn23)cc1`, the growth is -54.2% (active).

Turning to `CN(C)c1ccc(-c2c(C#N)c(N)n3nc(N)c(C#N)c3c2C#N)cc1`, the growth is 81.3%.

Consider `CCOC(=O)c1c2c(n3ccc(NC(=O)CCN4CCCCC4)cc13)C(=O)c1ncccc1C2=O`, for which the growth is 83.1%.

Consider `CN1CCN(c2ccc(Nc3nc(NCCNS(=O)(=O)c4ccc5ccccc5c4)c4sccc4n3)cc2)CC1`, for which the growth is 2.8% (active).

For the molecule `O=C(NNc1nc(N2CCCC2)nc(N2CCCC2)n1)c1ccccc1`, the growth is 112%.

Regarding `COc1ccc2[nH]cc(/C=N/Nc3ccnc4cc(Cl)ccc34)c2c1`, the growth is -80.8% (active).

As for `CCOC(=O)c1cn2c3c(cc(C)cc3c1=O)C(=O)/C(=C/c1ccccc1)C2`, the growth is 84.6%.

In the case of `COc1cccc(NC2=CC(=O)C(C)=C(C)C2=O)c1`, the growth is 25.8%.

For `O=C(Nc1nccs1)c1noc2ccccc12`, the growth is 87.3%.

As to `COc1ccc(-c2[nH][nH]c(=O)c2-c2nc3ccccc3s2)cc1`, the growth was 119%.

Take `CCCCCCCCCCCCCC`: the growth is 110%.

For `C=CCN(CC=C)C(=O)[C@H](CC)[C@@H]1CC[C@@H](C)[C@@H]([C@H](C)[C@@H](O)[C@@H](C)C(=O)[C@H](CC)C2O[C@]3(C=C[C@@H](O)[C@]4(CC[C@@](C)([C@H]5CC[C@](O)(CC)[C@H](C)O5)O4)O3)[C@H](C)C[C@@H]2C)O1` (stereo not given in full), the growth was -19.1% (active).

Take `CCOC(=O)c1c(C(=O)c2cn(C)c3ccc(Br)cc23)c(-c2cn(C)c3ccc(Br)cc23)n(NC(=O)OC(C)(C)C)c1C`: the growth is 41.5% [100 µM].

Turning to `CCOC(=O)CNC(=O)Nc1ccc(Oc2ccc(NC(=O)NCC(=O)OCC)cc2)cc1`, the growth was 99.5%.

On to `Cc1cc(C)n(C(=O)CSc2nc3sc4c(c3c(=O)n2-c2ccccc2)CCCCC4)n1`, for which the growth was 111%.

Consider `O=C1CCC23OC(c4ccccc4N12)C(O)C(O)C3O` (stereo not given), for which the growth was 114%.

On to `CC(=O)O[C@H]1CC[C@]2(C)[C@H]3CC=C4[C@@H]5CC(C)(C)CC[C@]5(C(=O)OCC(COC(=O)C(Cl)Cl)(COC(=O)C(Cl)Cl)NC(=O)C(Cl)Cl)CC[C@@]4(C)[C@]3(C)CC[C@H]2C1(C)C`, for which the growth is 58.7%.

As to `N#Cc1ccc(NC(=O)Nc2ccc(Oc3ccc(NC(=O)Nc4ccc(C#N)cc4)cc3)cc2)cc1`, the growth is 26%.

For the molecule `COc1ccc(-c2ccc(NC(=O)Nc3ccc(Cl)c(C(F)(F)F)c3)c(C)n2)cc1`, the growth is 38.5%.

Turning to `C=C1C(=O)O[C@H]2[C@H]1CC/C(COC(=O)NCc1ccc(Cn3c(=O)sn(-c4ccccc4)c3=O)cc1)=C\CC[C@@]1(C)O[C@@H]21`, the growth was -33.8% (active).

As for `CCCCCCCCC/C(=N\NC(=O)c1ccncc1)c1ccc(O)c(O)c1O`, the growth is 18.5%.

With `O=C(C[Si](CC(=O)c1cccc(C(F)(F)F)c1)CC(=O)c1cccc(C(F)(F)F)c1)c1cccc(C(F)(F)F)c1`, the growth is 91%.

On to `N#CC(C(=O)/C(=N/NC(=O)c1ccccc1O)C(C#N)c1ccccc1)c1ccccc1` (stereo not given), for which the growth is 67.1%.

Consider `c1ccc(CSc2nnc3c4c5c(sc4nc(-c4cccnc4)n23)CCCCCC5)cc1`, for which the growth is 0.132% (active).

For the molecule `Oc1ccc(/C=N/Nc2nc3ccccc3s2)c(O)c1`, the growth is 20.2%.

For `COc1ccc(C2=NN(C(=O)c3cc(OC)c(OC)c(OC)c3)C(c3ccc(N(C)C)cc3)C2)cc1` (stereo not given), the growth was 22.7%.

Take `CCCCCCCCN(CCCCCCCC)CC(O)c1cc(-c2ccccc2)nc2ccc(OC)cc12` (stereo not given): the growth is 104%.

In the case of `O=C(NO)c1ccc(NCc2csc3ccccc23)cc1`, the growth was 76.9%.

On to `O=c1c(Br)ccc(Br)cc1Br`, for which the growth was -65.9% (active).

`CCN(CC)CCCC(CNc1ccnc2cc(Cl)ccc12)c1ccc(Cl)cc1` (stereo not given): the growth is -78.1% (active) and -70.5% (active).

On to `COc1ccc(-c2nnc(COc3ccc(NC(=O)Nc4cc(C(F)(F)F)cc(C(F)(F)F)c4)cc3F)o2)cc1`, for which the growth is -9.21% (active).

With `O=C(O)c1ccc[n+](CC(=O)N2CCN(c3cc4c(cc3F)c(=O)c(C(=O)O)cn4C3CC3)CC2)c1`, the growth was 81.4%.

As for `COc1ccc(C(=O)Cn2c(C(=O)c3ccccc3)nc3ccccc32)cc1`, the growth is 2.35% (active).

Regarding `Cc1cc(C(=O)O)c(N)c(C)n1`, the growth was 120%.

With `CC(=O)N1C(=S)NC(=O)C1CC(C)C` (stereo not given), the growth is 100%.

Turning to `O=c1c2cc(F)ccc2sc2c(NCCO)nc3ccccc3c12`, the growth was 80.3%.

With `CC(C)NS(=O)(=O)/N=C1\NC(=O)NC1=C(Cl)Cl`, the growth is 60.6%.

In the case of `COc1ccc(/C(=N\N)C(=O)c2ccccc2)cc1` (tested in a mixture with another compound), the growth is 89%.

Regarding `C#C[C@@]1(O)[C@@H](CO)O[C@@H](n2cc(Cl)c3c(N)ncnc32)[C@@H]1O`, the growth was -49% (active).

(Values after PubChem BioAssay (NCI).)
